Screens from PubChem.
This excerpt belongs to a sample that is enriched for hits.
CHX counter: counter-screen hit for Shiga toxin inhibitors, cycloheximide; cell reporter, cycloheximide protein synthesis inhibition counterscreen; max response, %; 300,000 tested, 12% active; AID 2314; in the data active = max response mostly above about 13%, no sharp cut-off; inactive = mostly below about 14%; note: read at 38.3 µM for the half of the compounds with a filed dose; 0% is about no effect
Shiga toxin inh: Shiga toxin inhibition; Vero cells, Shiga toxin protein synthesis inhibition reporter; inhibition, % at 38.7 µM; 290,000 tested, 9.2% active; in the data active = inhibition mostly above about 28%, no sharp cut-off; inactive = mostly below about 43%; note: 0% is about no effect
Sm TGR block: inhibitors of Schistosoma mansoni thioredoxin glutathione reductase. 360,000 tested, 3% active. AID 485364. purified TGR, DTNB reduction, TNB absorbance 405 nm. Q962Y6. Potency, µM (series often up to 114 µM), for the others: top-dose activity change, negative = inhibition, actives largely listed as inhibitors; note: potency is the fitted concentration of half-maximal effect; % is set by controls: 0 for no effect and ±100 for the full control effect; nearly all actives have a fitted effect of over 60% in size
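Kinetic colorimetric format: TGR-catalysed, NADPH-driven DTNB reduction monitored via TNB absorbance. Enzyme dispensed at 20 nM; compound exposure 15 min at room temperature before reaction start.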
FBPA Giardia inh: blocks Giardia fructose-bisphosphate aldolase activity | A8B2U2 | Potency, µM (highest dose often 59.6 µM), for inactives: top-dose activity, negative = inhibition, most hits filed as inhibitors | purified Giardia FBPA | 290,000 tested, 0.71% active | AID 2451; note: potency is the fitted concentration of half-maximal effect; % is set by controls: 0 for no effect and ±100 for the full control effect; nearly all actives have a fitted effect of over 55% in size
Target sequence (A8B2U2 whole entry, looked up): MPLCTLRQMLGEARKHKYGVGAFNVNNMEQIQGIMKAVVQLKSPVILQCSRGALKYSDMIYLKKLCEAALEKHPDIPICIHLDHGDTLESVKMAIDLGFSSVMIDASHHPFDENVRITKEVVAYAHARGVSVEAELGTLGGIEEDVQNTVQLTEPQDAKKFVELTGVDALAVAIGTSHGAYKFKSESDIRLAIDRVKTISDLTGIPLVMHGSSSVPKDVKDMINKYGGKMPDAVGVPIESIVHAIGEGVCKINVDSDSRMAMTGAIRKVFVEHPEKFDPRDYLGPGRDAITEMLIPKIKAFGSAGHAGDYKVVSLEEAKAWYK
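40 nM FBPA preincubated 10 min at RT with compound (up to 57.5 uM final), then substrate plus GAPDH/TPI/NAD/arsenate coupling and diaphorase/resazurin added. Fluorescence read after 20 min at RT, 525/598 nm.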
LmPK inh: inhibitors of Leishmania mexicana pyruvate kinase; Q27686; purified LmPK, Kinase-Glo ATP luminescence, 1 h; Potency, µM (series often up to 57.5 µM), inactives show at the highest dose activity change, negative = inhibition, usual class: inhibitors; 290,000 tested, 0.37% active; AID 1721; note: potency is the fitted concentration of half-maximal effect; % is set by controls: 0 for no effect and ±100 for the full control effect
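Pyruvate kinase activity monitored as ATP production (luciferase luminescence). Conditions: 0.1 nM enzyme, 0.5 mM PEP, 0.1 mM ADP, 1 h, RT; normalized against uninhibited and no-enzyme wells.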
TbPYK inhibitor: inhibitors of Trypanosoma brucei pyruvate kinase; 410,000 tested, 0.12% active; TbPYK enzyme, Kinase-Glo Plus ATP luminescence, 45 min; Potency, µM (highest dose often 76.8 µM), without a hit: top-dose activity, negative = inhibition, actives largely listed as inhibitors; Q57TT1; note: potency is the fitted concentration of half-maximal effect; % is set by controls: 0 for no effect and ±100 for the full control effect; nearly all actives have a fitted effect of over 50% in size
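Luminescence from Kinase-Glo Plus, added after a 45-minute room-temperature reaction, served as the end-point read-out. The enzyme and substrate were preincubated with compound before ADP (130 uM final) initiated turnover. Concentration-effect curves came from normalized qHTS data.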
The depositor's hits bear a star; ? = inconclusive; · = not tested or not shown; [ ] = remark or other dose. Unless noted, calls come from the whole dose curve; as a rule, active = well fitted curve in the direction sought with a large enough effect; inconclusive = small, poorly fitted or top-dose-only effect, or another doubt; inactive = no such curve, though single readings can be large; an effect the other way counts as inactive or inconclusive.

SMILES	CHX counter	Shiga toxin inh	Sm TGR block	FBPA Giardia inh	LmPK inh	TbPYK inhibitor
CCCCC1C(=O)N(c2ccccc2)N(c2ccc(O)cc2)C1=O (stereo not given)	·	·	10µM*	0%	·	?
COc1ccccc1NC(=O)Nc1cccc(C)n1	8	24	1%	3%	-1%	-3%
Cc1nc2cc(C)c(C)cc2s1	22*	18	1%	1%	-1%	4%
O=C(COC(=O)c1ccncc1)c1ccc(Br)cc1	-3	36	0%	0%	2%	3%
COc1cc(/C=C2/NC(=O)N(c3cccc(Cl)c3)C2=O)ccc1O	30	23*	-20%	2%	2%	-8%
O=C(CSc1nccc(=O)[nH]1)c1cc2ccccc2o1	34*	47*	8%	-3%	-8%	-12%
C(=C\c1nc2ccccc2[nH]1)/c1ccccc1	21*	68*	9%	-22%	8.9µM*	?
Fc1cccc(F)c1[B-](F)(F)F	·	·	·	·	·	3%
O=C(N/N=C\c1ccc(COc2ccc([N+](=O)[O-])cc2)o1)c1ccc(Cl)cc1	-1	21	-18%	5%	6%	-4%
Cc1ccc(NC(=O)CNC(C)c2ccccc2)cc1 (stereo not given)	29*	50*	-7%	-19%	-2%	-5%
Cc1ccc(-n2c3nc(=O)[nH]c(=O)c-3cc3c(C)nn(-c4ccccc4)c32)cc1Cl	·	·	3%	·	·	3%
COc1cccc(C2C(C#N)=C(N)Oc3cc(C)n(Cc4ccco4)c(=O)c32)c1 (stereo not given)	2	-20	?	?	-2%	-18%
Cc1cccc(-c2nc3c4c(-c5ccccc5)c(-c5ccccc5)oc4ncn3n2)c1	·	·	5%	·	·	5%
Cn1cc(/C=C2\C(=O)NC(=O)N(c3ccccc3)C2=O)c2ccccc21	-5	-10	?	1%	12%	-2%
Cc1ccc(NC2=CC(=O)CC(C)(C)C2)c(N)c1	60*	128*	2%	-22%	-5%	-5%
COc1ccc(-c2ccc(SCC(=O)N3CCCC3)nn2)cc1OC	3	11	-1%[11.4 µM]	2%	-1%	2%
Cc1cccc(NC(=S)N2N=CCC2c2ccccc2)c1 (stereo not given)	42*	119*	9%	3%	-3%	2%
CC(=O)C1=C(O)C(=O)N(c2ccc(O)cc2)C1c1ccc(C)cc1 (stereo not given)	0	-12	-6%	-10%	-1%	-3%
Cc1cccc(-c2ncc(CN3CCN(CC(C)C)C(CCO)C3)cn2)c1 (stereo not given)	15	41*	-13%	-2%	-5%	4%
CCC(N=c1cc(-c2ccc(OC)c(OC)c2)oc2ccc(C)cc12)C(=O)O (stereo not given)	21*	16	-21%	-10%	-2%	-6%
COc1cc(N2CCC(N3CCN(C)CC3)CC2)ccc1Nc1ncc(Cl)c(Nc2ccccc2S(=O)(=O)C(C)C)n1	·	·	·	·	·	-24%
CC(=O)N1CCc2c(sc3c2c(=O)n(-c2ccccc2C)c(=O)n3CC(=O)Nc2ccccc2)C1	·	·	-11%	·	·	-7%
CCn1c(SCC(=O)c2ccc3ccccc3c2)nnc1-c1ccco1	3	2	32µM*	-2%	6%	·
CC(C)(C)S(=O)(=O)Cc1nc(-c2ccc(Cl)c(Cl)c2)cs1	30*	65*	-6%	-10%	6%	-5%
CCCN1CCN(C(=O)c2oc3ccccc3c2NC(=O)C2CC2)CC1	-2	-9	-7%	2%	-9%	5%
CC1=N/C(=C/c2cccnc2)C(=O)O1	34*	26	22µM*	5%	-3%	4%
COC(Cc1n[nH]c(=S)n1-c1ccccc1)OC	-5	-27	12%	?	-4%	?
CCOCC(O)CNC(=O)c1ccc2nc(Cc3ccc(OC)c(OC)c3)oc2c1 (stereo not given)	2	10	4%	8%	2%	-6%
COC(=O)N/N=C(\C)c1ccc(C)c([N+](=O)[O-])c1	19*	17*	-2%	-1%	-8%	-3%
